Source: PubChem BioAssay AID690 (Sanford-Burnham Center for Chemical Genomics, 2007)
About 80 (0.08%) of roughly 96,000 compounds were called active. No rule for the calls is given here. A selection follows. Results with a measured potency or affinity are listed apart.

molecular target: Alkaline phosphatase, placental type (Homo sapiens) (UniProt P05187); test: PLAP enzyme inhibitors, biochemical, luminescence, HTS (AID 690); conditions: purified PLAP, luminescent substrate; at 20 µM; stronger effect = higher value
Sequence (P05187 whole entry, looked up): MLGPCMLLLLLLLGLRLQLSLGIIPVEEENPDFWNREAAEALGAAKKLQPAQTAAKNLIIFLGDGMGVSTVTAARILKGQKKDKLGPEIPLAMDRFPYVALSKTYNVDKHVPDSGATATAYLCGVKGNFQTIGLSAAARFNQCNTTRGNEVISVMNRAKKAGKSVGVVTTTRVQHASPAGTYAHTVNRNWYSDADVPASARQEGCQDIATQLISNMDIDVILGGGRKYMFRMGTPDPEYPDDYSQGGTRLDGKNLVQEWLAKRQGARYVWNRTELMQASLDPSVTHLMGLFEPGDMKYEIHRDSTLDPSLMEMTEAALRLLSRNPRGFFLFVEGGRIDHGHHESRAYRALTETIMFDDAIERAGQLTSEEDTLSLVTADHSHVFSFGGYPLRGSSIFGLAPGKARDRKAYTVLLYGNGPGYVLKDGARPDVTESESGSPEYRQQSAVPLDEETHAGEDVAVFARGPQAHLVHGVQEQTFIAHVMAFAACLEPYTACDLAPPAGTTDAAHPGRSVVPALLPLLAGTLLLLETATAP

inhibition, inactive:
CCCc1nc(NCc2ccccn2)c2nnn(Cc3ccccc3F)c2n1 -1.1%
COc1ccc(NC(=O)Cc2cccs2)c(OC)c1 9.5%
O=C(Cc1n[nH]c(=O)[nH]c1=O)N/N=C/c1ccccc1 -5.4%
CCn1c(SCC(=O)O)nnc1-c1ccccc1 -9.1%
CCn1c(SCC(=O)c2ccc(O)c(O)c2)nnc1-c1ccc(C)cc1 -7.9%
Cc1ccccc1CSc1nccn1-c1ccccc1 19%
COc1ccc(C2=Nn3c(nnc3-c3ccco3)SC2)cc1OC 14.5%
COc1cccc(C2=Nn3c(nnc3-c3ccccc3O)SC2)c1 -37.4%
COc1ccc(-c2nnc3n2N=C(c2cccc(Br)c2)CS3)cc1OC 7.3%
COc1ccc(C2=Nn3c(nnc3-c3ccco3)SC2)cc1 -72.6%
CCOC(=O)CC1C(=O)NCCN1C(=O)c1cccc(C(F)(F)F)c1 (configuration not stated) 4.8%
COc1ccc(S(=O)(=O)NCC(=O)N(CC(=O)NCC2CCCO2)c2cc(C)ccc2C)cc1 (configuration not stated) -64.9%
Cc1ccc(Cn2nnnc2CN2CCC(c3nc4ccc(Cl)cc4[nH]3)CC2)cc1 -87.9%
Cc1cc2nc(C3CCN(Cc4nnnn4Cc4ccccc4)CC3)[nH]c2cc1C -140%
COCCCNC(=O)CCn1c(=O)c2ccccc2n(CC(=O)Nc2cc(Cl)ccc2C)c1=O 7.1%
Cc1c(O)ccc(C(=O)COc2ccccc2F)c1O 8.2%
C=CCNc1ncnc2ccccc12 7.5%
Cc1ccc(N2Cc3ccccc3OC(C)C2=O)cc1 (configuration not stated) -23.8%
Cc1cn2c(-c3cccnc3)nnc2s1 3.7%
CCCn1c(=O)[nH]c(=O)c2c1nc(-c1ccc(OC(F)F)cc1)n2CCN1CCOCC1 12.5%
CCCc1[nH]nc2c1C(c1cc(OC)cc(OC)c1)C(C#N)=C(N)O2 (configuration not stated) -45.4%
COCc1[nH]nc2c1C(c1ccc(OC)c(OC)c1)C(C#N)=C(N)O2 (configuration not stated) -0.8%
COCc1[nH]nc2c1C(c1ccc(OC)cc1)C(C#N)=C(N)O2 (configuration not stated) 6.1%
CCCc1[nH]nc2c1C(c1cccc(OC)c1)C(C#N)=C(N)O2 (configuration not stated) -46.3%
CC(=O)N(C)c1ccc(NC(=O)/C=C/c2ccccc2Cl)cc1 0.9%
CCC1=C(OC(=O)c2ccccc2)C(C)(C)C(c2ccccc2)OC1=O (configuration not stated) 22.6%
CC1=C(C(N)=O)C(c2ccncc2)n2nc(-c3ccccc3Cl)nc2N1 (configuration not stated) 8.9%
CCOC(=O)c1ccc(CNC(=O)Cn2nnc(-c3ccc(C)cc3)n2)o1 1.5%
COC(=O)c1ccc(C)c(NC(=O)Cn2cnc3ccccc3c2=O)c1 5.9%
CCN=c1scc(-c2ccco2)n1/N=C/c1ccc(OC)c(O)c1 -2.2%
CCN=c1scc(-c2ccco2)n1/N=C/c1ccc(O)cc1 -11.5%
CCc1ccc(CN2CCN(S(=O)(=O)Cc3ccccc3)CC2)cc1 11.5%
CC(=O)Nc1ccc(-c2cc3ccccc3o2)cc1 0.5%
Cc1ccccc1C(=O)c1cccn1CC(=O)NCC1CCCO1 (configuration not stated) -11.1%
COc1ccc(/C=C2\N=C3CCCCCN3C2=O)cc1OC -6.1%
COc1cccc(/C=C2\N=C3CCCCCN3C2=O)c1 2.1%
Cc1ccc(C)c(NC(=S)NC(NC(=O)N(C)C)C(Cl)(Cl)Cl)c1 (configuration not stated) -58%
Cc1ccc(NC(=S)NC(NC(=O)Cc2cccc3ccccc23)C(Cl)(Cl)Cl)cc1 (configuration not stated) 36.5%
Cc1nc(N2CCN(S(=O)(=O)c3ccccc3)CC2)c2c3c(sc2n1)CC(C)CC3 (configuration not stated) -34.1%
O=C1c2ccc3c4c(ccc(c24)C(=O)N1Cc1cccnc1)C(=O)N(Cc1cccnc1)C3=O 4.9%
CC(O)CNc1nc2c(c(=O)n(C)c(=O)n2C)n1C/C=C/c1ccccc1 (configuration not stated) -20.9%
CCCN1/C(=C2/SC(=S)N(CC)C2=O)C=Cc2ccccc21 11.9%
CCN1C(=O)/C(=C2\C=Cc3ccccc3N2CC)SC1=S 23.5%
CCn1ncc(Br)c1C(=O)N(C)C12CC3CC(CC(C3)C1)C2 -9.1%
CN(CCNC(=O)c1cccc(N2CCCC2=O)c1)Cc1ccccc1 -40.3%
O=C1Nc2ccccc2/C1=N\N=C\C1=C(N2CCOCC2)C(=C\c2ccccc2)/CC1 -12.2%
O=P(C1=C(N2CCOCC2)/C(=C\c2ccccc2)CC1)(N1CCOCC1)N1CCOCC1 -69.4%
O=C(O)c1c(Cl)c(Cl)c(Cl)c(Cl)c1C(=O)N1CCCC1 -10.8%
CCOCC(O)CSCc1ccc(Cl)cc1 (configuration not stated) -5%
COc1ccc(CNC(=O)c2ccc(-c3ccccc3)cc2)cc1 6.9%
Fc1ccccc1CSc1nnnn1-c1ccc2c(c1)OCO2 13.8%
Fc1cccc(Cl)c1CSc1nnnn1-c1ccc2c(c1)OCO2 22.7%
CCOC(=O)CC(=O)CSc1nc2c(cc1C#N)CCC2 0%
CC(C)NS(=O)(=O)c1ccc(OCC(=O)NCc2ccccc2)cc1 -1.7%
O=C1C2CC=CCC2C(=O)N1c1n[nH]c(CCc2ccccc2)n1 (configuration not stated) -20.2%
O=C1C2C3C=CC(C3)C2C(=O)N1c1cccc(N2C(=O)C3C4C=CC(C4)C3C2=O)n1 (configuration not stated) -1.8%
O=C1C2C3C=CC(C3)C2C(=O)N1Cc1cccnc1 (configuration not stated) 0.6%
O=C1C2C3C=CC(C3)C2C(=O)N1c1n[nH]c(CCc2ccccc2)n1 (configuration not stated) 30%
O=C1C2CC=CCC2C(=O)N1c1n[nH]c(Cc2ccccc2)n1 (configuration not stated) 62.3%
O=C1C2C3C=CC(C3)C2C(=O)N1c1cccnc1 (configuration not stated) 15.9%
Cc1ccc(SCCNC(=O)C(CO)(CO)CO)cc1 11.9%
COc1ccc(CN(Cc2cc3ccc(C)cc3[nH]c2=O)Cc2nnnn2C2CCCC2)cc1 -54.8%
